Assay results taken from PubChem BioAssay (Tox21).
Records with an inconclusive call do not appear. The source made the active and inactive calls. Calls follow the shape of the dose curve; as a rule, active = well fitted cell-killing curve with a large enough effect in the repeat runs; inconclusive = weak or mixed curves; inactive = flat fitted curve, though single readings scatter.

Assay: qHTS RealTime-Glo MT Cell Viability Assay in HepG2 cells - 8 hour (AID 1224873); also: nearly all actives have a fitted effect of over 55% in size
Conditions: RealTime-Glo luminescence; series mostly up to 76.8 µM; viability change, negative = cytotoxic: at the top concentration
Text: National Center for Advancing Translational Sciences [NCATS]
NIH Chemical Genomics Center [NCGC]
U.S. Environmental Protection Agency [EPA]
National Institutes of Environmental Health Sciences [NIEHS]
National Toxicology Program [NTP]
U.S. Food and Drug Administration [FDA]
Measure of cell viability is critical in the cell-base assay. Analysis of cell viability is necessary for the characterization of cell responses to cytotoxic drugs and environmental stress. A RealTime-Glo MT Cell Viability Assay to monitor cell viability in real time of continues cell culture during 40 hours of compound treatment was used to screen Tox21 10K library compounds in HepG2 cells. The RealTime-Glo MT Cell Viability Assay is a nonlytic, homogeneous, bioluminescent method to measure cell viability in real time using a simple, plate-based method. The assay involves adding NanoLuc luciferase and a cell-permeant prosubstrate to cells in culture. Viable cells reduce the proprietary prosubstrate to generate a substrate for NanoLuc luciferase. This substrate diffuses from cells into the surrounding culture medium, where it is rapidly used by the NanoLuc Enzyme to produce a luminescent signal. The signal correlates with the number of viable cells, making the assay well suited for cytotoxicity studies.
Tox21 Assay Protocol Summary:
The mixture of HepG2 cell suspension and reagents were dispensed at 600cells/6 ul/well in 1536-well tissue culture treated black solid bottom plates using a Multidrop dispenser. After the assay plates were incubated at a 37 C/5% CO2 incubator for 5 hours, 23 nL of compounds dissolved in DMSO, positive and negative controls was transferred to the assay plate by a pintool work station. The plates were incubated at 37 C for 40 hours. The luminescence intensity were measured at 0h, 8h, 16h, 24h, 32h and 40h time points using ViewLux plate reader during compound treatment.
% is scaled to controls: 0 for no effect and ±100 for the full control effect.

Row | SMILES | viability change, negative = cytotoxic
1 | CCOC(CN1CCN(CC(C)C(=O)c2ccccc2)CC1)c1ccccc1 (stereo not given) | -2.57% [at 15.8 µM] (inactive)
2 | N#CCC(=O)NN | 2.14% [at 35.3 µM] (inactive)
3 | Cc1cc(C)c(C(=O)O)c(C)c1 | 0.881% (inactive)
4 | Cc1ccnc(N)c1 | -0.626% (inactive)
5 | CN1C[C@@H]2C[C@H]1CN2c1cc2c(cc1F)c(=O)c(C(=O)O)cn2C1CC1 | 8.97% [at 15.8 µM] (inactive)
6 | O=C(CCCl)NCCc1ccccc1 | 8.49% [at 35.3 µM] (inactive)
7 | CC(C)=CCC[C@@](C)(O)[C@H]1CC=C(C)CC1 | -2.11% [at 35.3 µM] (inactive)
8 | CC(=O)C(C)O (stereo not given) | -0.431% (inactive)
9 | Cc1ccc(C(=O)O)cc1[N+](=O)[O-] | 0.663% (inactive)
10 | CCCCC1CCC(O)CC1 (stereo not given) | -0.318% (inactive)
11 | CC(=O)OC(C)=O | 1.22% (inactive)
12 | C=C(C)[C@@H]1CC=C(C)CC1 | 2.49% (inactive)
13 | CC1(C)O[C@H]2CC(=O)OC[C@]23[C@H]2CC[C@@]4(C)[C@H](c5ccoc5)OC(=O)[C@H]5O[C@]54[C@]2(C)C(=O)C[C@@H]13 | -1.04% [at 35.3 µM] (inactive)
14 | O=C(Cn1ccnc1[N+](=O)[O-])NCc1ccccc1 | -0.497% [at 35.3 µM] (inactive)
15 | CCCCCCC1(C)CCC(=O)O1 (stereo not given) | -1.3% (inactive)
16 | CN(C)C(C)(C)CO | 2.96% (inactive)
17 | N[C@@H](CSCCCO)C(=O)O | 1.95% [at 15.8 µM] (inactive)
18 | COc1cc2c(cc1OC)CN(C(=O)[C@H](C)N[C@@H](CCc1ccccc1)C(=O)O)[C@H](C(=O)O)C2 | 8.09% [at 35.3 µM] (inactive)
19 | Cc1ccc(N)cc1S(=O)(=O)O | 0.0821% (inactive)
20 | COc1cc(OC)nc(O[C@H](C(=O)O)C(OC)(c2ccccc2)c2ccccc2)n1 | -4.36% [at 35.3 µM] (inactive)

Row | SMILES | viability change, negative = cytotoxic
21 | CC(Oc1cc(Cl)ccc1Cl)C(=O)O (stereo not given) | 0.729% (inactive)
22 | CC1=C(O)C(=O)C(C)O1 (stereo not given) | 1.73% (inactive)
23 | Cn1c(=O)c2c(ncn2CCO)n(C)c1=O | -1.14% [at 35.3 µM] (inactive)
24 | Cc1ccc(C(C)NC(=O)[C@@H](NC(=O)OC(C)C)C(C)C)cc1 (stereo not given in full) | -7.98% (inactive)
25 | CCCCOCC(C)O (stereo not given) | -0.0089% (inactive)
26 | OC1(c2ccc(Cl)cc2)CCNCC1 | 1.59% [at 35.3 µM] (inactive)
27 | CCn1cc(C(=O)O)c(=O)c2cnc(N3CCCC3)nc21 | 5.81% [at 6.97 µM] (inactive)
28 | CC(C)=CCC/C(C)=C/COC=O | -0.117% (inactive)
29 | CC(C)CCOC(=O)c1ccccc1 | -6.99% (inactive)
30 | C=CCCCCCCCCC(=O)OCCCC | -6.18% (inactive)
31 | C=CC(=O)CCCCC | 5.84% (inactive)
32 | C/C(CC(C)C)=N\O | -2.39% (inactive)
33 | CCOc1ccccc1OCC1CNCCO1 (stereo not given) | 5.82% [at 35.3 µM] (inactive)
34 | CCCCCCCCCCCCCCCCCC#N | -5.41% (inactive)
35 | Nc1nc(-c2ccccc2)c(Br)c(=O)[nH]1 | -3.19% [at 35.3 µM] (inactive)
36 | CCOCCOCC | 2.23% (inactive)
37 | Fc1ccccc1 | -4.7% (inactive)
38 | C=CCCCCCCCC | -0.0192% (inactive)
39 | C/C=C(\C)C(C)=O | 1.48% (inactive)
40 | N#Cc1ccccc1O | -3.48% (inactive)
